Laboratory results from PubChem BioAssay (NCATS).
A number with no mark means an inactive call. Results filed as inconclusive are left out. Activity calls are given as the source filed them. Unless noted, the call rests on the fitted dose curve; in most records, active means well fitted curve in either direction with a large enough effect (not every such curve was filed as active); inconclusive means small, poorly fitted or top-dose-only effect, or another doubt; inactive means flat fitted curve, though single readings scatter.

Legend:
[1] = biological target: Lysosomal acid glucosylceramidase (Homo sapiens) (UniProt P04062); assay: Glucocerebrosidase-p2 (AID 348; in the data active means potency below about 10 µM; further: potency means the concentration at half of the fitted maximal effect); conditions: purified GBA, blue fluorogenic substrate, 40 min
Chain of Lysosomal acid glucosylceramidase (Homo sapiens) (P04062 whole entry, looked up): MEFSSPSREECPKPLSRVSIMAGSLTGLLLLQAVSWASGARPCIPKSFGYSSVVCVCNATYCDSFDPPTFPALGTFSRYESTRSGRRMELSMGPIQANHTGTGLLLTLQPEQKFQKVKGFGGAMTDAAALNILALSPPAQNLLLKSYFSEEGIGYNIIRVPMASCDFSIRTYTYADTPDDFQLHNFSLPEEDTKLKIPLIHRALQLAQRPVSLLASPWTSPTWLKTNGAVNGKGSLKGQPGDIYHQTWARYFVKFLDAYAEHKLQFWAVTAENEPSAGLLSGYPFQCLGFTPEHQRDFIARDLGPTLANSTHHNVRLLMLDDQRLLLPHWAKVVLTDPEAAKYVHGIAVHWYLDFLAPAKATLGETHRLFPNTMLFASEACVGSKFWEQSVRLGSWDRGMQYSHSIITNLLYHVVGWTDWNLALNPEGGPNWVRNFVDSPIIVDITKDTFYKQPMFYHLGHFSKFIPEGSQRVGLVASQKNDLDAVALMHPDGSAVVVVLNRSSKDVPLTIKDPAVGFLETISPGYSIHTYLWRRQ
In short: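 Normal human glucocerebrosidase (0.2 nM) with blue fluorogenic substrate (80 uM final) in citrate/phosphate pH 5.9 with 10mM sodium taurocholate, 0.01% tween-20; 40 min RT, NaOH/glycine stop; fluorescence Ex 365/Em 440; AC50 from a titration from 0.6 nM upwards.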

[2] = AP1 Signaling Pathway (AID 357); conditions: ME-180 AP-1-bla reporter, EGF-induced, beta-lactamase ratio, 5 h; at 7.69 µM (top of the series) unless noted;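 further: ME-180 reporter cells stimulated with EGF at its EC50 level; on the % scale 0 is the no-effect control and ±100 the full control effect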
In short: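 First, ME-180 AP-1-bla cells were cultured overnight at 37 °C in low-serum Opti-MEM. Next, titrated compounds with EC50 EGF were incubated 5 hours. Finally, CCF4 was added for 2.5 hours and the 460/530 nm ratio recorded.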

[3] = NFAT Signaling Pathway (AID 444); conditions: Jurkat NFAT-bla M1, carbachol, beta-lactamase ratio, 5 h; at 7.69 µM (top of the series) unless noted;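 further: carbachol stimulus at about its EC50 of 1 µM final; on the % scale 0 is the no-effect control and ±100 the full control effect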
In short: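 Jurkat cells carrying an NFAT-driven β-lactamase reporter and co-transfected muscarinic M1 receptor were treated with compound plus carbachol (1 uM final, an EC50 level) for 5 h at 37 °C. CCF4 loading followed for 1 h at RT; 460/530 nm ratio gave %activity.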

[4] = Stat Signaling Pathway (AID 446); conditions: ME-180 SIE beta-lactamase reporter, IL-6 stimulated, 5 h; at 7.69 µM (top of the series) unless noted;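 further: ME-180 cervical cancer cells given 40 pM IL-6 alongside compound; SIE-controlled beta-lactamase reporter measured as 460/530 nm FRET emission ratio; on the % scale 0 is the no-effect control and ±100 the full control effect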
In short: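 Emission at 460 and 530 nm (excitation 405 nm) reports SIE-controlled beta-lactamase in ME-180 cells. Cells received compound with 40 pM IL-6 for 5 hrs at 37 C; data scaled between 300 pM IL-6 and 125 nM JAK-inhibitor controls.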

[5] = biological target: Glucocorticoid receptor (Homo sapiens) (UniProt P04150); assay: GR-GFP Redistribution (AID 450;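 active means compounds whose dose series gives a full or clear partial fitted curve of increased nuclear translocation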; further: potency means the concentration at half of the fitted maximal effect); conditions: U2OS GR-GFP nuclear translocation, laser cytometry, 2 h
Chain of Glucocorticoid receptor (Homo sapiens) (P04150 whole entry, looked up, the tested form may be a part): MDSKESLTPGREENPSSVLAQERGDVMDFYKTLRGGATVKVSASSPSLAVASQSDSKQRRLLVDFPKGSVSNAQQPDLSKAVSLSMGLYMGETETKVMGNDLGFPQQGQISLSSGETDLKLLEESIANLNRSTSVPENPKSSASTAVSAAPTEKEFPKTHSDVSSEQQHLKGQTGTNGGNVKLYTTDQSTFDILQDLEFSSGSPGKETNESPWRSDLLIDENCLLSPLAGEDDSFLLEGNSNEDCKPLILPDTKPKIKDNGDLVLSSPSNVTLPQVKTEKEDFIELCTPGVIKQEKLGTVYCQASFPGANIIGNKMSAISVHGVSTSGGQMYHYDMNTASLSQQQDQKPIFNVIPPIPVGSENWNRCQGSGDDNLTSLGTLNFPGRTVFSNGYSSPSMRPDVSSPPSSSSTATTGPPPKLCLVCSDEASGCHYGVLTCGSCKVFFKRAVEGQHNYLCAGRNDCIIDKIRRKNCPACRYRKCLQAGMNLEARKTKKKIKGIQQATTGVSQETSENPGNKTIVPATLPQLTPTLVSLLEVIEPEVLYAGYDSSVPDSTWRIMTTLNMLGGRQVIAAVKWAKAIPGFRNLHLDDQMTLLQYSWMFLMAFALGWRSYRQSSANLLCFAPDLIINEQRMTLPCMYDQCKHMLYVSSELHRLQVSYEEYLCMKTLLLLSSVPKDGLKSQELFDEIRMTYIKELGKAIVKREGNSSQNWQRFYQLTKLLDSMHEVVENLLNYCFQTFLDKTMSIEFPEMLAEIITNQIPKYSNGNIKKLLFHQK

[6] = biological target: Glucocorticoid receptor (Homo sapiens) (UniProt P04150); assay: GR-EFC Redistribution (AID 451; calls by dose curve; further: potency means the concentration at half of the fitted maximal effect); conditions: CHO-K1 GR-EFC translocation, beta-gal luminescence, 2 h
In short: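 CHO-K1 cells stably expressing nuclear-localized β-gal enzyme acceptor and GR fused C-terminally to the enzyme donor fragment; ligand-driven nuclear translocation restores β-gal by complementation. Compounds titrated up to 46 uM final, 2 h at 37 °C; luminescence read.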

[7] = biological target: Mitogen-activated protein kinase 10 (Mus musculus) (UniProt Q61831); assay: JNK3 AlphaScreen Assay (AID 530); conditions: JNK3 lysate, c-Jun phosphorylation; series mostly up to 57.1 µM;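 further: kinase came from lysate of stimulated human HepG2 cells; signal reports phosphorylation of biotinylated GST-cJun 1-79 at Ser73 with 10 µM ATP; on the % scale 0 is the no-effect control and ±100 the full control effect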
In short: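 Phosphorylation of biotinylated GST-cJun(1-79) at Ser73 is measured by AlphaScreen proximity luminescence. Enzyme is JNK3 in HepG2 lysates activated with interleukin-1beta and tumor necrosis factor alpha; ATP is 10 uM final.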

[8] = biological target: 3',5'-cyclic-AMP phosphodiesterase 4B (Homo sapiens) (UniProt Q07343); assay: qHTS Assay for Inhibitors of PDE-IV (AID 607; active means well fitted activation curve with a large enough effect in the main read-out, with a control signal flat, not every such curve was filed as active; further: % of control where 0% means no effect); conditions: HEK293 ACTOne CNG channel cells, membrane potential fluorescence; series mostly up to 22.9 µM
Chain of 3',5'-cyclic-AMP phosphodiesterase 4B (Homo sapiens) (Q07343 whole entry, looked up): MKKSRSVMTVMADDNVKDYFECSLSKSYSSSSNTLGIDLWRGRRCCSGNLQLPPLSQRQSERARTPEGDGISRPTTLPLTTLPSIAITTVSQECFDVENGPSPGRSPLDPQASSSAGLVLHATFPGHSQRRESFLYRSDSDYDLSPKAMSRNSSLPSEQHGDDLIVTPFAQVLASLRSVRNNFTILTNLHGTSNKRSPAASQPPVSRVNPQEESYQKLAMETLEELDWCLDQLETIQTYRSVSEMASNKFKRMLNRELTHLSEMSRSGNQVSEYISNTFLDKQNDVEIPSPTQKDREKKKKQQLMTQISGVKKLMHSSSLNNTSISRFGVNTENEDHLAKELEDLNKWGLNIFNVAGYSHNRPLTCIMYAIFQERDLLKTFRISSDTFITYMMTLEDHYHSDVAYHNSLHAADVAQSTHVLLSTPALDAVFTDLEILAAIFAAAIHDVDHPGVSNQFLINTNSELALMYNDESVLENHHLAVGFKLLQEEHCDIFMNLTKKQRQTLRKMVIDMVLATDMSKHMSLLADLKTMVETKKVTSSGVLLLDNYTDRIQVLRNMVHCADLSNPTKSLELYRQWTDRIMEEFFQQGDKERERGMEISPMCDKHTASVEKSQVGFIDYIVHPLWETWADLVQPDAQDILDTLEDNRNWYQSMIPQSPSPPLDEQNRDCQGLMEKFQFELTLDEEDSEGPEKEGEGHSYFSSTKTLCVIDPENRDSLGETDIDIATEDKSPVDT
In short: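 The readout is membrane depolarisation from a cAMP-sensing CNG channel, detected with a potential dye at ex 535/em 590. Cells were HEK293-derived (endogenous PDE-IV) at 1000 cells/well, titrated up to 22.9 uM final.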

[9] = biological target: Cytochrome P450 3A4 (Homo sapiens) (UniProt P08684); assay: qHTS Assay for Activators of Cytochrome P450 3A4 (AID 885; active means well fitted curve in the direction sought with a large enough effect; an effect the other way counts as inactive or inconclusive; further: nearly all actives have a fitted effect of over 65% in size); conditions: recombinant CYP3A4, Luciferin-PPXE luminescence, 60 min; series mostly up to 57.1 µM
Chain of Cytochrome P450 3A4 (Homo sapiens) (P08684 whole entry, looked up): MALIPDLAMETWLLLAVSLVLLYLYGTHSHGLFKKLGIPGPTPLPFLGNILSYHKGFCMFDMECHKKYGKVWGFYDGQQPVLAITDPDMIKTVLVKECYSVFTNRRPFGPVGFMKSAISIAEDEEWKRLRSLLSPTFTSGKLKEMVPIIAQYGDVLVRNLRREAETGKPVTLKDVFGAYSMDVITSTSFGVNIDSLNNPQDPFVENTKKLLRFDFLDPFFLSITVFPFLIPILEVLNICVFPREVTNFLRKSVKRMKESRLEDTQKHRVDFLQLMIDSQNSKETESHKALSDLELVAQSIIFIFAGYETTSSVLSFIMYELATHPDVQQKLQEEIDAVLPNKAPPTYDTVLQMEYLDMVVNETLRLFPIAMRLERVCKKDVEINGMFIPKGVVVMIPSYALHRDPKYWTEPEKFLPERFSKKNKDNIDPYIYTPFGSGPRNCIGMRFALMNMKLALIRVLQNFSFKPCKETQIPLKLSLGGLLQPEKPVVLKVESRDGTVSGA
In short: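 Activators are scored by enhanced luminescence from CYP3A4 conversion of luciferin-PPXE (25uM, equal to KM) to luciferin, after 60 min at RT with an NADPH-regenerating system.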

[10] = Confirmation and Secondary Assay for Modulators of Hemoglobin Beta Chain Splicing at IVS2 654 locus (AID 910; active means well fitted curve in the direction sought with a large enough effect; an effect the other way counts as inactive or inconclusive;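 further: per-well total GFP intensity by laser scanning cytometry after 2-day treatment; % of control where 0% means no effect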); conditions: HeLa EGFP-654 splicing reporter, GFP fluorescence, 48 h; series mostly up to 38.3 µM
In short: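 HeLa cells stably carrying EGFP interrupted by mutant beta-globin IVS2-654 intron (CMV-driven) were treated with compound for 2 days at 37C; corrected splicing was scored as total peak GFP intensity per well (488 nm excitation, 500-520 nm emission).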

[11] = Confirmation and Secondary Assay for Modulators of Hemoglobin Beta Chain Splicing at IVS2 705 locus (AID 930; active means well fitted curve in the direction sought with a large enough effect; an effect the other way counts as inactive or inconclusive;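 further: HeLa cells stably expressing the EGFP-705 splicing reporter; GFP fluorescence per well restored by corrected splicing of the IVS2-705 intron in EGFP; % of control where 0% means no effect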); conditions: HeLa EGFP-705 splicing reporter, GFP fluorescence, 48 h; series mostly up to 38.3 µM
In short: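 Secondary splice-site specificity test uses HeLa expressing CMV-driven EGFP interrupted by IVS2-705; cells were treated 2 days at 37C with 500 nM antisense PNA as positive control.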

[12] = biological target: Ubiquitin carboxyl-terminal hydrolase 1 (Homo sapiens) (UniProt O94782); assay: Inhibitors of USP1/UAF1: Pilot qHTS (AID 504865; active means well fitted curve in the direction sought with a large enough effect; an effect the other way counts as inactive or inconclusive;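 further: rhodamine fluorescence freed from ubiquitin-rhodamine substrate followed over time; top concentration of the series differs between compounds; on the % scale 0 is the no-effect control and ±100 the full control effect; nearly all actives have a fitted effect of over 35% in size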); conditions: purified USP1/UAF1, Ub-rhodamine cleavage fluorescence; series mostly up to 54.9 µM
Chain of Ubiquitin carboxyl-terminal hydrolase 1 (Homo sapiens) (O94782 whole entry, looked up): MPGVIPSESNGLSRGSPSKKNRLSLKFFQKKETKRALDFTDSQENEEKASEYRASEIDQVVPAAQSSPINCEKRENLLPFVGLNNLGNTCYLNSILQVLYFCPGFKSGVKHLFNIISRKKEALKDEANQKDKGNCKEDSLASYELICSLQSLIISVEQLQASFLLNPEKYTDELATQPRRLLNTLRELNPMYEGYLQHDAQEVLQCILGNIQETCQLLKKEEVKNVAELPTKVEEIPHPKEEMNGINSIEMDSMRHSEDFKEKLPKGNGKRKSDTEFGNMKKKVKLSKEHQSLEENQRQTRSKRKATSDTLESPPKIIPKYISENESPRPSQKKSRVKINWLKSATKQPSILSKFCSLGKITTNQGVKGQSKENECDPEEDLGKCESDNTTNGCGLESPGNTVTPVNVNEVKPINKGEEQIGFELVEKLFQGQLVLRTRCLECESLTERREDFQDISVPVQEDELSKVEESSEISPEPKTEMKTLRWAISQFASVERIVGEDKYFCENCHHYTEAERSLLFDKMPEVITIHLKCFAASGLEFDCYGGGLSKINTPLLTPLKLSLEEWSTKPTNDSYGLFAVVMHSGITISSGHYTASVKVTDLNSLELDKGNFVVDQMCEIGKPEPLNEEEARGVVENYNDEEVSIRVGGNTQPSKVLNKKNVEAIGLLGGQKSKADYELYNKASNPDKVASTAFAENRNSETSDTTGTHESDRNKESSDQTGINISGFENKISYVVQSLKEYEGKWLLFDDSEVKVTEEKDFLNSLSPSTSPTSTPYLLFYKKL
In short: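 USP1/UAF1 complex (1nM) preincubated with compound 15 min at room temperature, then Ub-Rho substrate (150nM final) added. Fluorescence read kinetically at 480/540 nm, 6 reads every 60 seconds. Buffer: 50mM HEPES pH 7.8, 0.5mM EDTA, 0.1 mg/ml BSA, 1mM TCEP, 0.01% Tween-20.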

[13] = Primary qHTS for small molecule stabilizers of the endoplasmic reticulum resident proteome: Secreted ER Calcium Modulated Protein (SERCaMP) assay (AID 1508630; active means well fitted curve in the direction sought with a large enough effect; an effect the other way counts as inactive or inconclusive; further: on the % scale 0 is the no-effect control and ±100 the full control effect); conditions: SH-SY5Y GLuc-SERCaMP (Gaussia luciferase released on ER calcium loss) secretion, thapsigargin, luminescence; series mostly up to 38.4 µM
In short: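 The SH-SY5Y reporter protocol was run at 3 concentrations up to 38.3 uM (primary) or 11 concentrations (follow-up): 16 h compound, 100 nM thapsigargin for 4 h, then extracellular luciferase luminescence.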

[14] = biological target: Cytochrome P450 1A2 (Homo sapiens) (UniProt P05177); assay: p450-cyp1a2 (AID 410; calls by dose curve; further: potency means the concentration at half of the fitted maximal effect;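 on activity change, negative = inhibition: -100% = full effect of reference inhibitor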); conditions: recombinant CYP1A2, luciferin-ME demethylation, luminescence; series mostly up to 57 µM
Chain of Cytochrome P450 1A2 (Homo sapiens) (P05177 whole entry, looked up): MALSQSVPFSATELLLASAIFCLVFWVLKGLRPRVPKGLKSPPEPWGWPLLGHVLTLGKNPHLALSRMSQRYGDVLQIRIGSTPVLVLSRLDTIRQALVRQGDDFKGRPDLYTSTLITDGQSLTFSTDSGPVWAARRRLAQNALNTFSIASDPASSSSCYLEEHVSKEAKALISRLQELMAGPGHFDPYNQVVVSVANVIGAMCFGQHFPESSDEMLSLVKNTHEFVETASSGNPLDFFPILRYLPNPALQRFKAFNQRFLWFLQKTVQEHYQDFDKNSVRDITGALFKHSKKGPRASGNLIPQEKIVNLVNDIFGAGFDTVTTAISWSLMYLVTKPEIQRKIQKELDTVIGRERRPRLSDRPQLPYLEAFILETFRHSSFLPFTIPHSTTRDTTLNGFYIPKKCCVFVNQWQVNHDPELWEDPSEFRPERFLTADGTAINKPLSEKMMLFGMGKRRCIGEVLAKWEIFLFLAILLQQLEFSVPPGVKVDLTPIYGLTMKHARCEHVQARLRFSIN
In short: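 Luminescent demethylation readout: Luciferin-ME (100uM, equal to Km) turned over by 20nM CYP1A2 for 60 min at room temperature after NADPH regeneration addition, following 10 min compound preincubation. Normalization used 57 uM furafylline as full inhibition.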

[15] = biological target: Cytochrome P450 2C9 (Homo sapiens) (UniProt P11712); assay: qHTS Assay for Inhibitors and Substrates of Cytochrome P450 2C9 (AID 883; active means well fitted curve in the direction sought with a large enough effect; an effect the other way counts as inactive or inconclusive; further: nearly all actives have a fitted effect of over 60% in size; further: potency means the concentration at half of the fitted maximal effect); conditions: recombinant CYP2C9, luciferin-H luminescence, 60 min; series mostly up to 57.1 µM
Chain of Cytochrome P450 2C9 (Homo sapiens) (P11712 whole entry, looked up): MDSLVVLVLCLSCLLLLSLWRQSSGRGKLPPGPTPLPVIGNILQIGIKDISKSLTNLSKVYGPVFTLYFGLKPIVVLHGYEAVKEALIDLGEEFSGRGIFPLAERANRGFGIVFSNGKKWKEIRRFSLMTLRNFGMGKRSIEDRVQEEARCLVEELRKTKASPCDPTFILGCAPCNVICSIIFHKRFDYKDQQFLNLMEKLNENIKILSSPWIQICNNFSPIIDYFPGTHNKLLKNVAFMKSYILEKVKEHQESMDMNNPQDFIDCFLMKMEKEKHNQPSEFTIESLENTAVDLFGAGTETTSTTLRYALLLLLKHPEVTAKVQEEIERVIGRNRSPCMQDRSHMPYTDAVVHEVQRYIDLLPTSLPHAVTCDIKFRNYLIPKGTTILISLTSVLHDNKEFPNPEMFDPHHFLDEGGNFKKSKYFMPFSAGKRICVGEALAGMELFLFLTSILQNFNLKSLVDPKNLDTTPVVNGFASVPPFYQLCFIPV
In short: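 CYP2C9 deoxyluciferin hydroxylation, 37C, 60 min with NADPH regeneration; 10nM enzyme, 100uM Luciferin-H (KM). Glo detection reagent stopped reaction; luminescence normalized to sulphaphenazole (57uM) full inhibition.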

[16] = biological target: Cytochrome P450 3A4 (Homo sapiens) (UniProt P08684); assay: qHTS Assay for Inhibitors and Substrates of Cytochrome P450 3A4 (AID 884; active means well fitted curve in the direction sought with a large enough effect; an effect the other way counts as inactive or inconclusive; further: potency means the concentration at half of the fitted maximal effect; nearly all actives have a fitted effect of over 50% in size); conditions: recombinant CYP3A4, Luciferin-PPXE luminescence; series mostly up to 57.1 µM
In short: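 Luminescent readout of luciferin produced by CYP3A4 (20 nM) dealkylation of Luciferin-PPXE, 25 uM (its KM). NADPH-driven reaction ran 60 min at RT after 10 min compound preincubation; data scaled to 57 uM ketoconazole as 100% inhibition.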

[17] = biological target: Cytochrome P450 2D6 (Homo sapiens) (UniProt P10635); assay: qHTS Assay for Inhibitors and Substrates of Cytochrome P450 2D6 (AID 891; active means well fitted curve in the direction sought with a large enough effect; an effect the other way counts as inactive or inconclusive; further: potency means the concentration at half of the fitted maximal effect; nearly all actives have a fitted effect of over 60% in size); conditions: recombinant CYP2D6, luciferin-ME EGE luminescence; series mostly up to 57.1 µM
Chain of Cytochrome P450 2D6 (Homo sapiens) (P10635 whole entry, looked up): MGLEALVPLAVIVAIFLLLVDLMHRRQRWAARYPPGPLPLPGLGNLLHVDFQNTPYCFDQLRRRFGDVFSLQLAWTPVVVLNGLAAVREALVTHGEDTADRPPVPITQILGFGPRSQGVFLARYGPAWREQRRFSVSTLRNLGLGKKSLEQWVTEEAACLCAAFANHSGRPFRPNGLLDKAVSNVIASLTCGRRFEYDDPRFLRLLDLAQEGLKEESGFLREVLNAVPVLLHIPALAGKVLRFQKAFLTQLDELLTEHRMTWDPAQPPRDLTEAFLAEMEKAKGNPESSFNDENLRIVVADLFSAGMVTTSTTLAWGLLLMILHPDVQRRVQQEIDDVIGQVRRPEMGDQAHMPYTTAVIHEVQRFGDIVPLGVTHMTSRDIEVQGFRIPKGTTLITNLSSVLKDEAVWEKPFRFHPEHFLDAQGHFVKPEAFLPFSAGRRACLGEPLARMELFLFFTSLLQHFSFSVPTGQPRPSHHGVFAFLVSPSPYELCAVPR
In short: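 Luminescent read-out of luciferin formed by 5 nM human CYP2D6 demethylating 30 uM Luciferin-ME EGE (Km level) over 60 min at room temperature after NADPH regeneration addition. Data normalized to full inhibition by 1.43 uM quinidine.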

[18] = qHTS Assay for Identification of Small Molecule Agonists for Hypoxia Response Element Signaling Pathway (AID 914; active means well fitted activation curve with a large enough effect in the signal ratio, with a control signal flat, not every such curve was filed as active; the % refers to the signal ratio; further: % of control where 0% means no effect); conditions: ME-180 (cervical carcinoma) HRE-bla reporter, beta-lactamase ratio, CoCl2, 17 h; activation: active compounds read high
In short: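 qHTS titration; ME-180 HRE-bla cells; EC50 CoCl2 co-treatment, 17 h at 37 degrees Celsius; CCF4 dye, ex 405nm, em 460nm and 530nm; %Activity from ratio; AC50.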

| Structure (SMILES) | Potency [1] | activity change, negative = inhibition [2] [%] | activity change, negative = inhibition [3] [%] | activity, negative = inhibition [4] [%] | Potency [5] [µM] | Potency [6] [µM] | Potency [7] | Potency [8] | Potency [9] | Potency [10] | outcome [11] | Potency [12] | outcome [13] | Potency [14] | activity change, negative = inhibition [15] | Potency [16] | Potency [17] | Potency [15] | activation [18] [%] |
| --- | --- | --- | --- | --- | --- | --- | --- | --- | --- | --- | --- | --- | --- | --- | --- | --- | --- | --- | --- |
| COCCNc1ccnc(-c2c(C)noc2C)n1 | > 11.4 µM | 3.45 | 9 | 5.3 | > 46 | > 46 | inactive | inactive | inactive | inactive | inactive | inactive | inactive |  |  |  |  |  |  |
| COc1ncc2nc(CCc3ccccc3)c(=O)n(Cc3cccs3)c2n1 | > 11.4 µM | -2.76 | -5.02 | -3.9 | > 9.22 | > 46 | inactive |  |  |  |  |  | inactive |  |  |  |  |  |  |
| CNc1nc(-c2ccc(N(C)C)cc2)nc2ccccc12 | 6.77 µM (active) | 15.8 |  |  | > 46 | > 46 | inactive | inactive | inactive |  | inactive |  | inactive | 0.2 µM (active) | 108% [at 2.29 µM] |  |  |  |  |
| O=C(Oc1ccccc1)N1CCC2(CCCN(c3ccc(-c4ccccc4)cc3)C2)CC1 | > 11.4 µM | 27 |  | 6.94 |  | > 46 | inactive | inactive | inactive |  |  |  | inactive | inactive |  |  |  |  |  |
| COc1ccc(-c2nc3cnc(OC)nc3n(Cc3ccc(F)cc3)c2=O)cc1 | > 11.4 µM | 8.95 | -6.96 | 5.66 | > 9.22 | > 46 | inactive |  |  |  |  |  | inactive |  |  |  |  |  |  |
| O=C(c1ccco1)N1CCC2(CCCN(c3ccccn3)C2)CC1 | > 11.4 µM | -0.937 |  | -3.59 |  | > 46 | inactive | inactive | inactive |  |  |  | inactive | 10 µM (active) |  |  |  |  |  |
| O=C(c1ccco1)N1CCC2(CCCN(Cc3ccncc3)C2)CC1 | > 11.4 µM | -1.32 |  | -14.4 |  | > 46 | inactive | inactive | inactive |  |  |  | inactive | 15.8 µM (active) |  | 5.01 µM (active) | 3.16 µM (active) |  |  |
| c1cncc(CNc2ccnc(-c3cccnc3)n2)c1 | > 11.4 µM | 8.01 | 10.2 | 8.94 | > 46 | > 46 | inactive | inactive |  |  |  | inactive | inactive |  |  |  |  |  |  |
| O=C(c1cc(C(F)(F)F)cc(C(F)(F)F)c1)N1CCC2(CCCN(Cc3ccncc3)C2)CC1 | > 11.4 µM | 7.96 |  | -3.11 |  | > 46 | inactive | inactive | inactive |  |  |  | inactive | inactive |  |  |  |  |  |
| O=C(c1cccc(F)c1)N1CCC2(CCCN(Cc3ccncc3)C2)CC1 | > 11.4 µM | -4.41 |  | -4.85 |  | > 46 | inactive | inactive | inactive |  |  |  | inactive | 15.8 µM (active) |  |  | 7.94 µM (active) | 0.631 µM (active) |  |
| O=S(=O)(c1ccccc1)N1CCC2(CCN(Cc3ccncc3)CC2)CC1 | > 11.4 µM | -0.758 |  | 7.32 |  | > 46 | inactive | inactive | inactive |  |  |  | inactive | inactive |  | 3.98 µM (active) |  |  |  |
| COc1ccc(C(=O)N2CCC[C@@]3(CCN(Cc4ccccc4)C3)C2)cc1 | > 11.4 µM | 13 |  | -4.24 |  | > 46 | inactive | inactive | inactive |  |  |  | inactive | 12.6 µM (active) |  |  | 7.94 µM (active) |  |  |
| O=S(=O)(c1ccccc1)N1CCC2(CC1)CN(Cc1ccccc1)C2 | > 11.4 µM | 7.31 |  | 2.83 |  | > 46 |  | inactive |  |  |  |  | inactive | inactive |  |  | 0.158 µM (active) |  | 8.23 |
| O=C(c1ccncc1)N1CCC2(CCCN(Cc3ccccc3)C2)CC1 | > 11.4 µM | -9.7 |  | -8.26 |  | > 46 | inactive | inactive | inactive |  |  |  | inactive | inactive |  |  |  |  |  |
| N#Cc1cccc(NC(=O)N2CCCC3(CCN(C(=O)c4cc(C(F)(F)F)cc(C(F)(F)F)c4)CC3)C2)c1 | > 11.4 µM | -21.5 |  | -13.7 |  | > 46 | inactive |  | inactive |  |  |  | inactive | 6.31 µM (active) |  |  |  |  | -10.4 |
